Reference: PubChem BioAssay (EPA / NIEHS)
Inconclusive results are not listed. Calls of active or inactive are those of the source. Rule for the calls, unless noted: active = hit-call score of the fitted dose curve at least 0.9, where 1 is the maximum; inconclusive = response in the unintended direction; inactive = score below 0.9.

Key:
[1] = target: human Peroxisome Proliferator-activated Receptor alpha (PPARa), PPARA (gene 5465) (UniProt Q07869); assay: ATG_PPARa_TRANS: Attagene TRANS-FACTORIAL HepG2 Assay for human Peroxisome Proliferator-activated Receptor alpha (PPARa) (AID 2283001)
How it was run: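 HepG2 cells transiently transfected with multiplexed GAL4-UAS reporter units and chimeric NR-Gal4 constructs were dosed for 24 h. Reporter mRNA was measured by RT-PCR with fluorescent labelling and capillary electrophoresis; gain of signal fitted against DMSO.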

[2] = target: human Peroxisome Proliferator-activated Receptor delta (PPARd), PPARD (gene 5467) (UniProt Q03181); assay: ATG_PPARd_TRANS: Attagene TRANS-FACTORIAL HepG2 Assay for human Peroxisome Proliferator-activated Receptor delta (PPARd) (AID 2283002)
How it was run: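 Measured quantity: GAL4-UAS reporter transcript induction in HepG2 after 24 h chemical dosing, with NR-Gal4 chimeras supplied by transient transfection. Detection by RT-PCR and capillary electrophoresis; upward fit against DMSO.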

[3] = read-out: Intercellular Adhesion Molecule 1 (ICAM1), ICAM1 (gene 3383); assay: BSK_3C_ICAM1: BioMAP Diversity Plus: 3C Assay for Intercellular Adhesion Molecule 1 (ICAM1) Biomarker Activity (AID 2283003; active = hit-call score of the fitted dose curve at least 0.9, where 1 is the maximum; inactive = score below 0.9); conditions: primary human endothelial cells (HUVEC); actives raise or lower the signal
How it was run: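 Primary human umbilical vein endothelial cells in the BioMAP 3C system were exposed to chemicals for 24 h, then ICAM-1 was quantified by ELISA. Activity was fitted bidirectionally against the DMSO negative control baseline.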

[4] = BSK_3C_Proliferation: Cell Proliferation Assessment in the BioMAP Diversity Plus: 3C Assay (AID 2283006; active = hit-call score of the fitted dose curve at least 0.9, where 1 is the maximum; inactive = score below 0.9;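 for AC50: potency may reflect either rise or fall in cell number versus DMSO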); conditions: primary human endothelial cells (HUVEC)
How it was run: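 Human umbilical vein endothelial cells were grown sub-confluent and exposed to chemical for 48 h, then fixed with 10% TCA and stained with 0.1% sulforhodamine B; absorbance at 560 nm gave relative cell number, fitted bidirectionally against DMSO baseline.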

[5] = target: Peroxisome proliferator-activated receptor gamma (Homo sapiens) (UniProt P37231); assay: ATG_PPARg_TRANS: Attagene TRANS-FACTORIAL HepG2 Assay for human Peroxisome Proliferator-activated Receptor-gamma (PPARg) (AID 2283007)
How it was run: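 Human hepatoma HepG2, transient MRTU transfection, 24 h treatment. mRNA reporter signal by RT-PCR plus capillary electrophoresis, fluorescence detection; fitted for increase over DMSO negative control.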

[6] = target: human Retinoid X Receptor beta (RXRb), RXRB (gene 6257) (UniProt P28702); assay: ATG_RXRb_TRANS: Attagene TRANS-FACTORIAL HepG2 Assay for human Retinoid X Receptor beta (RXRb) (AID 2283013)
How it was run: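 HepG2 cells transiently transfected with multiplexed reporter units driven by GAL4-UAS and exogenous chimeric NR-Gal4 proteins; treated 24 h. Reporter mRNA measured by RT-PCR, 6-FAM labelling and capillary electrophoresis; gain-of-signal fitted versus DMSO baseline.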

[7] = target: human Thyroid Receptor alpha (THRa1), THRA (gene 7067) (UniProt P10827); assay: ATG_THRa1_TRANS: Attagene TRANS-FACTORIAL HepG2 Assay for human Thyroid Receptor alpha (THRa1) (AID 2283014)
How it was run: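 HepG2 cells transiently transfected with multiplexed GAL4-UAS reporter units for exogenous chimeric THRa1-Gal4; reporter mRNA measured 24 h after dosing by RT-PCR, 6-FAM labelling, HpaI digestion and capillary electrophoresis. Gain-of-signal fitted versus DMSO baseline.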

[8] = read-out: E-selectin (Homo sapiens) (UniProt P16581); assay: BSK_3C_Eselectin: BioMAP Diversity Plus: 3C Assay for Eselectin Biomarker Activity (AID 2283015; active = hit-call score of the fitted dose curve at least 0.9, where 1 is the maximum; inactive = score below 0.9); conditions: primary human endothelial cells (HUVEC); actives raise or lower the signal
How it was run: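 Primary human umbilical vein endothelial cells (3C system) were dosed with chemical and cell-surface E-selectin measured by ELISA 24 h later. Bidirectional curve fitting used DMSO as negative control and baseline.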

[9] = read-out: Interleukin-1 alpha (IL1a), IL1A (gene 3552); assay: BSK_BE3C_IL1a: BioMAP Diversity Plus: BE3C Assay for Interleukin-1 alpha (IL1a) Biomarker Activity (AID 2283016; active = hit-call score of the fitted dose curve at least 0.9, where 1 is the maximum; inactive = score below 0.9); conditions: primary human bronchial epithelial cells; actives raise or lower the signal
How it was run: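 Human primary bronchial epithelial cells (BE3C system) were dosed with compound and IL-1a measured by ELISA 24 h later. Activity was fitted bidirectionally against DMSO baseline; cytotoxicity was tracked in parallel cultures by SRB total-protein staining.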

[10] = read-out: Monocyte Chemoattractant Protein-1 (MCP1), CCL2 (gene 6347); assay: BSK_3C_MCP1: BioMAP Diversity Plus: 3C Assay for Monocyte Chemoattractant Protein-1 (MCP1) Biomarker Activity (AID 2283017; active = hit-call score of the fitted dose curve at least 0.9, where 1 is the maximum; inactive = score below 0.9); conditions: primary human endothelial cells (HUVEC); actives raise or lower the signal
How it was run: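 Primary human umbilical vein endothelial cells (3C system) were exposed to test chemical for 24 h, after which MCP-1 was quantified by ELISA. Activity was fitted bidirectionally against DMSO as negative control and baseline.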

[11] = read-out: Monocyte Chemoattractant Protein-1 (MCP1), CCL2 (gene 6347); assay: BSK_4H_MCP1: BioMAP Diversity Plus: 4H Assay for Monocyte Chemoattractant Protein-1 (MCP1) Biomarker Activity (AID 2283018; active = hit-call score of the fitted dose curve at least 0.9, where 1 is the maximum; inactive = score below 0.9); conditions: primary human endothelial cells (HUVEC); actives raise or lower the signal
How it was run: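 Human umbilical vein endothelial cells (4H system) dosed with chemical; MCP-1 measured by ELISA 24 h after dosing. Bidirectional curve fitting against DMSO negative control as baseline; parallel SRB total-protein staining tracks overt cytotoxicity.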

[12] = read-out: Human Leukocyte Antigen - DR isotype (HLADR), HLA-DRA (gene 3122); assay: BSK_3C_HLADR: BioMAP Diversity Plus: 3C Assay for Human Leukocyte Antigen - DR isotype (HLADR) Biomarker Activity (AID 2283019; active = hit-call score of the fitted dose curve at least 0.9, where 1 is the maximum; inactive = score below 0.9); conditions: primary human endothelial cells (HUVEC); actives raise or lower the signal
How it was run: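 Primary human umbilical vein endothelial cells (3C system) were dosed with compound and cell-surface HLA-DR was quantified by ELISA at 24 h. Activity was fitted bidirectionally against DMSO as negative control and baseline.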

[13] = read-out: Interleukin-8 (IL8), CXCL8 (gene 3576); assay: BSK_3C_IL8: BioMAP Diversity Plus: 3C Assay for Interleukin-8 (IL8) Biomarker Activity (AID 2283020; active = hit-call score of the fitted dose curve at least 0.9, where 1 is the maximum; inactive = score below 0.9); conditions: primary human endothelial cells (HUVEC); actives raise or lower the signal
How it was run: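 Primary human umbilical vein endothelial cells (3C system) were exposed to test chemical for 24 h, then IL-8 was quantified by ELISA. Responses were fitted bidirectionally against DMSO vehicle as baseline.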

[14] = target: Nuclear receptor subfamily 1 group I member 2 (Homo sapiens) (UniProt O75469); assay: ATG_PXR_TRANS: Attagene TRANS-FACTORIAL HepG2 Assay for human Pregnane X Receptor (PXR) (AID 2283008)
How it was run: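 Read-out is fluorescence of labelled reporter cDNA fragments separated by capillary electrophoresis after RT-PCR and HpaI digestion. Source: HepG2 cells carrying PXR-GAL4/UAS reporter constructs, treated 24 h; activity fitted upward relative to DMSO.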

[15] = target: Retinoic acid receptor RXR-alpha (Homo sapiens) (UniProt P19793); assay: ATG_RXRa_TRANS: Attagene TRANS-FACTORIAL HepG2 Assay for human Retinoid X Receptor alpha (RXRa) (AID 2283012)
How it was run: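 HepG2 cells transiently transfected with multiplexed GAL4-UAS reporter units and chimeric NR-GAL4 fusions, dosed 24 h. Reporter mRNA measured by RT-PCR, FAM labelling, HpaI digestion and capillary electrophoresis; gain-of-signal fitted relative to DMSO baseline.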

[16] = target: human RAR-related Orphan Receptor beta (RORb), RORB (gene 6096) (UniProt Q92753); assay: ATG_RORb_TRANS: Attagene TRANS-FACTORIAL HepG2 Assay for human RAR-related Orphan Receptor beta (RORb) (AID 2283010)
How it was run: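 HepG2 cells were transiently transfected with multiplexed GAL4-UAS reporter units expressing chimeric nuclear receptor–GAL4 proteins, then dosed for 24 h. Reporter mRNA was quantified by RT-PCR with fluorescent labelling and capillary electrophoresis; gain of signal was fitted relative to DMSO.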

[17] = target: human RAR-related Orphan Receptor gamma (RORg), RORC (gene 6097) (UniProt P51449); assay: ATG_RORg_TRANS: Attagene TRANS-FACTORIAL HepG2 Assay for human RAR-related Orphan Receptor gamma (RORg) (AID 2283011)
How it was run: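 Readout: reporter transcript induction (RT-PCR, fluorescent primer extension, capillary electrophoresis) after 24 h compound exposure of transiently transfected HepG2 cells carrying a RORg-Gal4 chimera and GAL4-UAS reporters; DMSO served as baseline, with increasing signal fitted.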

[18] = target: human Retinoic Acid Receptor beta (RARb), RARB (gene 5915) (UniProt P10826); assay: ATG_RARb_TRANS: Attagene TRANS-FACTORIAL HepG2 Assay for human Retinoic Acid Receptor beta (AID 2283004)
How it was run: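 HepG2 cells transiently transfected with multiplexed GAL4-UAS reporter units expressing chimeric NR–Gal4 fusions; 24 h compound exposure. Reporter mRNA quantified by RT-PCR, 6-FAM labelling, HpaI digestion and capillary electrophoresis; gain-of-signal fitted against DMSO baseline.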

[19] = target: Retinoic acid receptor alpha (Homo sapiens) (UniProt P10276); assay: ATG_RARa_TRANS: Attagene TRANS-FACTORIAL HepG2 Assay for human Retinoic Acid Receptor alpha (RARa) (AID 2283005)
How it was run: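 HepG2 cells transiently transfected with multiple reporter units expressing chimeric RARα-GAL4 fusion, with GAL4-UAS-driven reporters. After 24 h compound exposure, reporter mRNA induction quantified by RT-PCR and capillary electrophoresis with fluorescent labeling; gain-of-signal fitted relative to DMSO control.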

[20] = target: human Retinoic Acid Receptor gamma (RARg), RARG (gene 5916) (UniProt P13631); assay: ATG_RARg_TRANS: Attagene TRANS-FACTORIAL HepG2 Assay for human Retinoic Acid Receptor gamma (RARg) (AID 2283009)
How it was run: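 HepG2 cells transiently transfected with multiplexed reporter units expressing chimeric RARg-GAL4 and GAL4-UAS-driven reporters; 24 h compound exposure. Reporter mRNA quantified by RT-PCR with fluorescent labelling and capillary electrophoresis; gain-of-signal fitted relative to DMSO baseline.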

Measured: AC50

Chain of Retinoic acid receptor RXR-alpha (Homo sapiens) (P19793 whole entry, looked up, the tested form may be a part): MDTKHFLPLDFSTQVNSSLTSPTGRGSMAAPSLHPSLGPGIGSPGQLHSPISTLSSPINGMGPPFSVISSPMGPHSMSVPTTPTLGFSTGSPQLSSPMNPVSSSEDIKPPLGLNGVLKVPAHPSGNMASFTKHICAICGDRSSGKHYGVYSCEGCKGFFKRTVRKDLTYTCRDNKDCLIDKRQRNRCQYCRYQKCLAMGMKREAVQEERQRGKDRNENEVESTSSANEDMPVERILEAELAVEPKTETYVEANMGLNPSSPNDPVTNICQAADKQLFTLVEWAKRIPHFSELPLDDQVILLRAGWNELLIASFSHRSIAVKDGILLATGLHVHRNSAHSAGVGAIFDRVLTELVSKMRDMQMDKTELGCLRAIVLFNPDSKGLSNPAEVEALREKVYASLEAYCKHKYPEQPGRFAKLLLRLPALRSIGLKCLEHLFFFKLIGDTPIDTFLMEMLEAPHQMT
Chain of human Peroxisome Proliferator-activated Receptor delta (PPARd), PPARD (gene 5467) (Q03181 whole entry, looked up, the tested form may be a part): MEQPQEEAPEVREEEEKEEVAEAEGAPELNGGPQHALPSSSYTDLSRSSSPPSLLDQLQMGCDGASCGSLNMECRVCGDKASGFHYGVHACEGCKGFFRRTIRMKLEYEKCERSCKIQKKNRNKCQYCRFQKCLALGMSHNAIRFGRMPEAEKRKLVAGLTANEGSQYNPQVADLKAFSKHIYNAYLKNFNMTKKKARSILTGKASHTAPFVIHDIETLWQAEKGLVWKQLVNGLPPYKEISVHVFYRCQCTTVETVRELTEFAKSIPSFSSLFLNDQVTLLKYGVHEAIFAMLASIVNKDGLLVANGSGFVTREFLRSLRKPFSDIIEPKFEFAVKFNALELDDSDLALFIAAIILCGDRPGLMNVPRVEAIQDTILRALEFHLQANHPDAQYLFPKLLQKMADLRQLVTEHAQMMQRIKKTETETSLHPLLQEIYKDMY
Chain of Peroxisome proliferator-activated receptor gamma (Homo sapiens) (P37231 whole entry, looked up): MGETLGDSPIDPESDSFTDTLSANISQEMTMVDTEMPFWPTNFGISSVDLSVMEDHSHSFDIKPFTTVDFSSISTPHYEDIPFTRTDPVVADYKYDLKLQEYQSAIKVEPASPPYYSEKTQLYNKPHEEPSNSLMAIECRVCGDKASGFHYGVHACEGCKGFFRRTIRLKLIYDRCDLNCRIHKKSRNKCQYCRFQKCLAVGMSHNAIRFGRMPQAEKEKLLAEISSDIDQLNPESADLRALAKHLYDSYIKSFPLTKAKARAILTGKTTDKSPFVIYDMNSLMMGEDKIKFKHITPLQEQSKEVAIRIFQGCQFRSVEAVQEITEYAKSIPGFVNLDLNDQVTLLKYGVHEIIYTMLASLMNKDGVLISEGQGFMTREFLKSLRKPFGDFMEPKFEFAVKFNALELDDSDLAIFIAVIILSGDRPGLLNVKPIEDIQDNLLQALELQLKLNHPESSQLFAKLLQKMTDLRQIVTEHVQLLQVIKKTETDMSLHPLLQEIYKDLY
Chain of human RAR-related Orphan Receptor gamma (RORg), RORC (gene 6097) (P51449 whole entry, looked up, the tested form may be a part): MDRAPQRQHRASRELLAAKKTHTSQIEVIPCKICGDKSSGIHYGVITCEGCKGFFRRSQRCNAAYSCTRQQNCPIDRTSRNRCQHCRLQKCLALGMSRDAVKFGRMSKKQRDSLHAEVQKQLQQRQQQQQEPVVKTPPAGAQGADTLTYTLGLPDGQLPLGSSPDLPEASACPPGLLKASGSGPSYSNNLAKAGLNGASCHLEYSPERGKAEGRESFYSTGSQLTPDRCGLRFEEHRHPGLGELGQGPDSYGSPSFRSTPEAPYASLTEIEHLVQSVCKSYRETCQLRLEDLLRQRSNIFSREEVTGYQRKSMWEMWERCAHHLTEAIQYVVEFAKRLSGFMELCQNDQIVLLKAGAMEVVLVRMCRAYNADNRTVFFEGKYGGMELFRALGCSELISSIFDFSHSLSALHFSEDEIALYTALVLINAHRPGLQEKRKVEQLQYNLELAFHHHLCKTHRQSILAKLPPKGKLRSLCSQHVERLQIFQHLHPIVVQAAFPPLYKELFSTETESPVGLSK
Chain of human Thyroid Receptor alpha (THRa1), THRA (gene 7067) (P10827 whole entry, looked up, the tested form may be a part): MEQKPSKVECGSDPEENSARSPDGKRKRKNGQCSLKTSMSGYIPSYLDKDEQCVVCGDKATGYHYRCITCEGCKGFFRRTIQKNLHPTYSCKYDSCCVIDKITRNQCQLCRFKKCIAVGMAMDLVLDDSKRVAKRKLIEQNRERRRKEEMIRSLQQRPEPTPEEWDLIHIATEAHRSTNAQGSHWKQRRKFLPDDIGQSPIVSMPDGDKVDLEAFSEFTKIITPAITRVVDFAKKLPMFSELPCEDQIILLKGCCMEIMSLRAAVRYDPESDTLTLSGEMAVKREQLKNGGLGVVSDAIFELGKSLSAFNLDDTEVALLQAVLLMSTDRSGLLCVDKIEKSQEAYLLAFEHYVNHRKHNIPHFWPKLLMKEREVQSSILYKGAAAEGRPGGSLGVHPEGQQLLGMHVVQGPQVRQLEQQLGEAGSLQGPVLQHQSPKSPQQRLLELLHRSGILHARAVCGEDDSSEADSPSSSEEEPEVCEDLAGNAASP
Chain of human Retinoid X Receptor beta (RXRb), RXRB (gene 6257) (P28702 whole entry, looked up, the tested form may be a part): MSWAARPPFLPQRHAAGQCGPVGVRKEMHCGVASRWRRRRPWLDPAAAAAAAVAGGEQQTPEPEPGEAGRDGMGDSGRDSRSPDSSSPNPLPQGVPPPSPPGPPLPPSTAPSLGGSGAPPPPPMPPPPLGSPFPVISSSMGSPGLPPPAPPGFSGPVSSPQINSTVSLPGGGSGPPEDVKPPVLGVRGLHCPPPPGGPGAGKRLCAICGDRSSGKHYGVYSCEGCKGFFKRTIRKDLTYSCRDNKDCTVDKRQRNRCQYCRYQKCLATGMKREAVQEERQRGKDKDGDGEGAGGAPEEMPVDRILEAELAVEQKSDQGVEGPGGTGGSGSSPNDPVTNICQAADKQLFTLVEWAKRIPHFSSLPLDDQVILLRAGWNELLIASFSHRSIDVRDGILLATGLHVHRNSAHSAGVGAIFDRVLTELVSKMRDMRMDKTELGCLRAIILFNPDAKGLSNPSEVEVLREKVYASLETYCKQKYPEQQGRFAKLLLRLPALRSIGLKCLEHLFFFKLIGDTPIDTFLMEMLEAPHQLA
Chain of human Peroxisome Proliferator-activated Receptor alpha (PPARa), PPARA (gene 5465) (Q07869 whole entry, looked up, the tested form may be a part): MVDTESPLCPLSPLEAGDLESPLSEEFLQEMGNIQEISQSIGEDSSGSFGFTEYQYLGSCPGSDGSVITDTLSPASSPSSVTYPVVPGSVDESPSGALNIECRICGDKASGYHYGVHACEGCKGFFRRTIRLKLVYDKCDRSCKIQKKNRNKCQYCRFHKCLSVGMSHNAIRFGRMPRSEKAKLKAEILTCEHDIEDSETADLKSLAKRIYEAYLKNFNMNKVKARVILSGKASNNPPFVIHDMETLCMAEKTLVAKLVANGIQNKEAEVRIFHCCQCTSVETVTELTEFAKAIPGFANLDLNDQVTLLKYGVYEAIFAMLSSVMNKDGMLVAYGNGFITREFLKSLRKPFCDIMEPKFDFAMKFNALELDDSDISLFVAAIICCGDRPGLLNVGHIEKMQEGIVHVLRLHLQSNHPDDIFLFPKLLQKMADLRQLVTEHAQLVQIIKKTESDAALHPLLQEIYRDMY
Chain of Nuclear receptor subfamily 1 group I member 2 (Homo sapiens) (O75469 whole entry, looked up, the tested form may be a part): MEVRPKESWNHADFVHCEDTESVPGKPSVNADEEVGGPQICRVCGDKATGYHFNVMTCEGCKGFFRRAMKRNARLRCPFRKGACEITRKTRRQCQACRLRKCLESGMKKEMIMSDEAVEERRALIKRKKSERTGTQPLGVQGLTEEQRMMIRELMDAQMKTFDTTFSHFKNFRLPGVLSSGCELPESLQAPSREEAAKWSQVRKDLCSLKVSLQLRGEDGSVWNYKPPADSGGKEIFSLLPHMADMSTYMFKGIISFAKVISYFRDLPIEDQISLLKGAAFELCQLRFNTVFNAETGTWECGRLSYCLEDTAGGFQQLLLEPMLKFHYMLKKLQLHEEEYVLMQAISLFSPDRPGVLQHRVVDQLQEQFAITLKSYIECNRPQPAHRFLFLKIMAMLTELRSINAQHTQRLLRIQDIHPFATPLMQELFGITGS
Chain of E-selectin (Homo sapiens) (P16581 whole entry, looked up): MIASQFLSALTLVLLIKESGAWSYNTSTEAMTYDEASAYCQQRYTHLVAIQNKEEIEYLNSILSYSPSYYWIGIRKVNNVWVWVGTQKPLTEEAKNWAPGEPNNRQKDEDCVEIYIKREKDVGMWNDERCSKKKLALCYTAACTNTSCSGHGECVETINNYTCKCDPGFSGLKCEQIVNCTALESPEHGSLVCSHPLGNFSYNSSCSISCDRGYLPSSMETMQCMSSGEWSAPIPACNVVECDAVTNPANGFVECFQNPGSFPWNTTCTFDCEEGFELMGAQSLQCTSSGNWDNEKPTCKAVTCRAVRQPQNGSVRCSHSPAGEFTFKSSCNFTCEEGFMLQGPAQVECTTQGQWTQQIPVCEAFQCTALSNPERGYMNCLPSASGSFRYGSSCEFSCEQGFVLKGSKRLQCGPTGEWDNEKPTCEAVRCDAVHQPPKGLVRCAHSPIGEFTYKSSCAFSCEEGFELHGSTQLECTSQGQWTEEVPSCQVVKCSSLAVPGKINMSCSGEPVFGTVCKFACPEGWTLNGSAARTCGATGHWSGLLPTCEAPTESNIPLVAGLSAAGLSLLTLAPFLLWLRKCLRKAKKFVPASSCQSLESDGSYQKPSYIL
Chain of human RAR-related Orphan Receptor beta (RORb), RORB (gene 6096) (Q92753 whole entry, looked up, the tested form may be a part): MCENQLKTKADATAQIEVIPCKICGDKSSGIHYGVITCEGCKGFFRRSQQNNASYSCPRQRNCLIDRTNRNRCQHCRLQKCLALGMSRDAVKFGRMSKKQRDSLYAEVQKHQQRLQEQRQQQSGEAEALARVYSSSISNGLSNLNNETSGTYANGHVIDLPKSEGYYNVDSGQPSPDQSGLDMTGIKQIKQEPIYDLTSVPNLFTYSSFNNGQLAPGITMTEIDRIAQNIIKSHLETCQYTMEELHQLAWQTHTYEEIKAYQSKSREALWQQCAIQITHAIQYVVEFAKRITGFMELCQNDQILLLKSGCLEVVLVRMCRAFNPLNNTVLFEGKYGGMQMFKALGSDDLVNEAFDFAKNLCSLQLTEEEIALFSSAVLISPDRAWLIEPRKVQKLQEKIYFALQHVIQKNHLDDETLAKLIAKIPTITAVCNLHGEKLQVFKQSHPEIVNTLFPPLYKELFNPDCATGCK

CC(C)(COC(=O)c1ccccc1)COC(=O)c1ccccc1
inactive: [1] | [2] | [3] | [5] | [6] | [7] | [9] | [13]
active: [4] 22.2 µM | [8] 20 µM | [10] 34.4 µM | [11] 11.3 µM | [12] 27.8 µM

C[C@H]1C[C@@H]2[C@H]([C@@H](O)C[C@@]3(C)[C@H]2CC[C@]3(O)C(=O)CO)[C@@]2(C)C=CC(=O)C=C12
not listed: [5] | [16] | [17] | [18] | [19] | [20]
inactive: all other assays above

Cc1ccc(S)cc1
inactive: [1] | [2] | [14] | [15]
active: [5] 22.8 µM

NCCNCCN
not listed: [7] | [18] | [19] | [20]
inactive: all other assays above

O=C(Nc1ccccc1)c1cc([N+](=O)[O-])ccc1Cl
inactive: [1] | [2] | [16] | [17] | [15] | [7]
active: [5] 19.8 µM | [14] 3.82 µM

Cc1ccc(Nc2ccc(O)c3c2C(=O)c2ccccc2C3=O)cc1
not listed: [6] | [16] | [17] | [18] | [19] | [20]
inactive: all other assays above

CCCCCC(CO)CCC (configuration not stated)
inactive: [1] | [2] | [18] | [19] | [5] | [14] | [20] | [17] | [6] | [7]

C=C(C)C(=O)O[C@H]1C[C@@H]2CC[C@@]1(C)C2(C)C
active: [3] 28.8 µM | [4] 8.38 µM | [6] 100 µM | [8] 15.1 µM | [9] 20 µM | [10] 20 µM | [11] 5.54 µM | [12] 9.37 µM | [13] 20 µM
inactive: [1] | [2] | [5] | [16] | [15]

COc1cc(C)cc(O)c1
inactive: [1] | [2] | [5] | [14] | [17] | [15] | [6] | [7]

CC1(C)C(=O)N(Br)C(=O)N1Cl
inactive: [1] | [2] | [19] | [5] | [7]

O=S(=O)(O)c1cccc2c(S(=O)(=O)O)cccc12
inactive: [1] | [2] | [18] | [15] | [6]
